The text below walks through data of ChEMBL document CHEMBL3988442, “University of Dundee, Small-Polar-MMV Screening Library” (2021).

SMILES strings stand for the structures. About 13,000 (27%) of roughly 48,000 compounds showed an effect of 50% or more. The list shows a part of the results.

This test relates to Wolbachia pipientis. The experiment in a line: Anti-Wolbachia Cell-Based Screen. The test is classed as functional. The arrangement: scale not given: in the data most compounds retested in dose-response had high values. The conditions noted are these: 5 µM.
For `Cc1cc(C(=O)N2CCN(CC(O)Cn3cccn3)CC2)c(C)o1` (centres undefined), the “Percent Effect” value is 3.42%.

On to `CN(C(=O)c1ccccc1F)[C@@H]1CC[C@@H](O)[C@@H]1O`, for which the “Percent Effect” value turned out to be 107.7%. As for `CCCC(=O)N(CCCN1CCOCC1)c1nc2c(C)ccc(Cl)c2s1.Cl`, the figure is 32.82%. Consider `Cc1cccnc1NCCNc1cc(C(C)C)nc2ccnn12`, for which the “Percent Effect” value stood at 101.8%. As for `CCN1CC2(CCC1=O)CCN(CCc1nccn1C)CC2`, the figure is -0.2825%; as for `c1nc2c(c(N3CCOCC3)n1)CCNCC2`, 91.19%. The figure for `CC(C)N(CCO)C(=O)C1CCC(=O)N(CCc2ccc(Cl)cc2)C1` (centres undefined) is -6.406%. As for `Cc1cc(-c2nn(C)c(Cl)c2CN2CC[C@H](CO)[C@@H](O)C2)no1`, the figure is 35.82%; as for `Cc1ccsc1-c1nnc(SCC(=O)O)n1C(C)c1ccccc1` (centres undefined), -0.1706%; as for `COC(=O)NCC(=O)N1CCC(Oc2cccc(C)c2)CC1`, -5.707%. As for `Cc1ccc(F)c(CNc2ccn(CCC(N)=O)n2)c1`, the “Percent Effect” value is given as -13.86%. As for `COc1ccc(CNCCc2cccc(C(N)=O)c2)cc1O`, the figure is 8.083%; as for `COCC(=O)N1CCCC1c1cccc(Cc2ccccc2F)n1` (centres undefined), 111%; as for `O=C(O)C(F)(F)F.c1csc(CN2C[C@H](OCC3CCOCC3)[C@H]3COC[C@H]32)n1`, 78.63%. As for `COC(=O)c1cccc(S(=O)(=O)Nc2ccc(F)c(C(N)=O)c2)c1`, the “Percent Effect” value is listed as -1.482%. The figure for `CCOc1ccc(OC2CCCN(c3cnn(C)c3)C2=O)cc1` (centres undefined) is 7.424%; for `CCS(=O)(=O)N1CCc2c(nc(C3CCCN3)nc2NC)C1.Cl` (centres undefined) it is 89.89%. As for `Cc1ccc(C(=O)N2CCC3(CC2)CC(c2ccccc2)C(=O)N3)o1` (centres undefined), the figure is -4.481%; as for `O=C(CO)N1CCC2(CC1)CC(=O)N(Cc1cc(F)cc(F)c1)C2`, 130.8%.

`CCOc1ccc(S(=O)(=O)NCc2cccnc2N(C)C)cc1`: the “Percent Effect” value is -21.99%. With `Cc1ccc(C(=O)N(Cc2cccnc2)C[C@@H]2CCC(=O)N2)s1`, the “Percent Effect” value is 6.518%. The figure for `Cc1nc(C)c(CC(=O)NCc2cccnc2OC2CCCC2)c(=O)[nH]1` is 2.143%; for `CCn1cnnc1CNC(=O)N1CCN(Cc2ccco2)CC1` it is 145.2%. As for `CCS(=O)(=O)N1CCC2(CCCC(=O)N2C)CC1`, the figure is 1.174%. `COc1ccccc1COCC(O)CN(C)c1ccc(C)cc1C` (centres undefined): the “Percent Effect” value came out at -38.72%.

For the compound `CC(=O)N1CCC(NC(=O)c2cc(Cl)ccc2-n2cnnn2)CC1`, the “Percent Effect” value turned out to be 22.58%. With `Cc1cc(N2CCN(C(=O)C(C)n3ccnc3C(C)C)CC2)cc(C)n1` (centres undefined), the “Percent Effect” value is listed as 8.833%. Consider `O=C(Cn1ccc(=O)[nH]c1=O)NCc1cccnc1OCC(F)(F)F`, for which the “Percent Effect” value is given as 7.684%. As for `CCOCC1CN(Cc2ccoc2)Cc2cn(CC3CC3)nc21` (centres undefined), the figure is 25.6%.
